High-throughput results: PubChem BioAssay, several laboratories
LYP act: increases human PTPN22 phosphatase activity. activation, % at 2 µM. Q9Y2R2. recombinant LYP, DiFMUP fluorescence; 0 = plate median, 100 = signal doubled. 96,000 tested, 0.11% active;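 active = activation at 2 µM above a set limit, the mean plus 5 SD, cut at about 37% in these data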
Target sequence (Q9Y2R2 whole entry, looked up): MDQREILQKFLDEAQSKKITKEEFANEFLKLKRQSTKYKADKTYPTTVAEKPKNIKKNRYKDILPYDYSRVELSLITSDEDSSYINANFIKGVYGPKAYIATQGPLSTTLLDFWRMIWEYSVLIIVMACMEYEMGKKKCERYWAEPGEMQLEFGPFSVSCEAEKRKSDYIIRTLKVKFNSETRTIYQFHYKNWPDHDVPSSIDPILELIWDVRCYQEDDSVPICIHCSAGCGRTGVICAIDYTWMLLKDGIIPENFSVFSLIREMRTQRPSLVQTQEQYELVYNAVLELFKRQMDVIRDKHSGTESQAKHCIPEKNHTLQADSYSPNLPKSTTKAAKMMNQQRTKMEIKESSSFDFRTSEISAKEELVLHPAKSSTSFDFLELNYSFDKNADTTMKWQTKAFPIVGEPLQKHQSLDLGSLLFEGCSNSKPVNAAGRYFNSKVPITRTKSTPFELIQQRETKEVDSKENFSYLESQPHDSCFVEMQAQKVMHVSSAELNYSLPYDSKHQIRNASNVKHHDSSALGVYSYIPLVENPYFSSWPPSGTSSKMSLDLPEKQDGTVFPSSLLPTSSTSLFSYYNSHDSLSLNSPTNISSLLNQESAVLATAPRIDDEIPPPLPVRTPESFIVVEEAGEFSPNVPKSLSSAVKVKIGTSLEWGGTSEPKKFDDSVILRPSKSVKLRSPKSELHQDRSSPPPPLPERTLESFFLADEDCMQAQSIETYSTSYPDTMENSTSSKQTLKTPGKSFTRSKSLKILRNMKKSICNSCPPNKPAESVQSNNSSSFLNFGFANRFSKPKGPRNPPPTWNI
MT1-MMP txn act: MT1-MMP promoter transcription activation | HT1080 MT1-MMP promoter luciferase reporter, luminescence, overnight; hits give high values | activation factor at 10 µM | 86,000 tested, 0.16% active | AID 750;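 active = activation factor of at least 2 for MT1-MMP transcription at 10 µM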
PTPN22 inh 2: blocks human PTPN22 phosphatase activity; Q9Y2R2; recombinant LYP catalytic domain, DiFMUP fluorescence; inhibition, % at 2 µM; 96,000 tested, 0.21% active;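 active = inhibition at 2 µM at or above a set limit, the screen mean plus 3 SD, cut at about 24% in these data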;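 note: 0% = DMSO with enzyme and 100% = enzyme fully blocked by orthovanadate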
PLAP activator: activates human placental alkaline phosphatase. P05187. purified PLAP enzyme, luminescent substrate read-out; hits give high values. activation fold at 20 µM. 96,000 tested, 1.2% active. AID 696; in the data active = activation fold above about 2
TNAP act mid DEA: activators of human TNAP at intermediate phosphate acceptor. activation factor at 20 µM. purified TNAP, CDP-star luminescence, 100 mM DEA, 30 min; hits give high values; scale: 0 levamisole-inhibited, 1 vehicle-only enzyme. AID 813. 64,000 tested, under 10 active;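 active = activation factor of at least 2 at 20 µM, relative to controls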
* marks the source's active call; other numbers are inactive results; . = not tested or not shown. This is a sample that favours compounds with a hit; in the whole collection about 1.6% have one here.

SMILES | LYP act | MT1-MMP txn act | PTPN22 inh 2 | PLAP activator | TNAP act mid DEA
Cc1nnc(NC(=O)CSc2nnc(CCc3nc4ccccc4[nH]3)n2C)s1 | 19 | 1 | -20 | 2.1* | 0.9
COc1ccc(/C(C)=N/NC(=O)c2nc(C)cc(C)n2)cc1 | 6 | . | -4 | 2* | .
O=c1[nH]n2c(=O)c3c([nH]c2c1N=Nc1cccc(C(F)(F)F)c1)CCCC3 | -12 | 1.2 | 13 | . | .
COC(=O)[C@@]1(Cc2ccc(F)cc2)[C@H]2c3cc(C(=O)N(C)C)n(Cc4ccc(C)c(F)c4F)c3C[C@H]2CN1C(=O)c1ccccc1 | . | 1.1 | . | . | .
COC(=O)C1=C(C)N(C)C(C)=C(C(=O)OC)C1c1ccc(C(=O)OC)cc1 | 3 | 1.2 | -4 | 0.9 | 0.9
Oc1ccccc1-c1cc(-c2ccco2)[nH]n1 | -3 | 2.1* | 4 | 1.8 | .
CCC(C)[C@H](N)c1nnc(SCC(=O)Nc2cccc(Cl)c2)o1 (stereo partly drawn) | 4 | 1.3 | -5 | 2.5* | 0.9
Cc1ccc(-n2c(C3CC3c3ccc(Cl)cc3)n[nH]c2=S)cc1 (stereo not drawn) | -4 | . | 7 | 1.1 | .
CN1CC(=O)N/C1=N\C(=O)Nc1ccc2c(c1)N(C)C(=O)CS2 | 4 | . | -2 | 2.8* | 1.1
COc1ccc(CNC(=O)c2cc3c(=O)n4ccccc4nc3n(Cc3ccco3)c2=N)cc1 | -10 | 1.1 | 7 | . | 0.8
COc1cccc2cc(C(=O)NCc3ccccn3)c(=O)oc12 | 6 | 2.1* | -4 | . | .
O=C(CN1CCCC1)Nc1c2c(nc3ccccc13)N(Cc1ccccc1)CC2 | -2 | 1.3 | 0 | 2* | .
FC(F)(F)c1ccc(C2[C@H]3CN(CC4CCCCC4)[C@H](c4ccccc4)C34CC2(c2ccccc2)C4)cc1 (stereo partly drawn) | . | 1.1 | . | . | .
CSc1nnc(-c2ccccc2Cl)n1N | 7 | 1.5 | -9 | 1.1 | 1
COC(=O)C1=C(N)Oc2cc(C)n(CCc3ccccc3)c(=O)c2C1c1cccnc1 (stereo not drawn) | 5 | 0.9 | -8 | 2* | 0.9
Cc1ccc(C2CC2c2n[nH]c(=S)n2-c2ccc(C)cc2)cc1 (stereo not drawn) | 0 | . | 3 | 2.1* | .
CCN(c1ccc(OC)cc1)c1ncnc2nc[nH]c12 | 5 | . | -8 | 1.7 | .
Cc1ccc(C2(c3ccc(C)cc3)CC2C(=O)Nc2ccc([N+](=O)[O-])cc2O)cc1 (stereo not drawn) | 2 | . | 4 | 1.1 | .
O=C(Oc1c(Cl)cc(Cl)c2cccnc12)c1cccs1 | -5 | 1.1 | 6 | . | .
Cc1ccc(N2C(=O)c3n[nH]c(C)c3C2c2ccccn2)cc1 (stereo not drawn) | -2 | 1.2 | 2 | 1.3 | 1
O=C(O)CCN1C(=O)/C(=C/c2ccc(-c3nc4ccccc4s3)o2)SC1=S | -22 | . | 24* | 1 | .
CCOC(=O)c1c(-c2cccs2)csc1NC(=O)CNCCN1CCOCC1 | -4 | . | 1 | 2* | .
CNC(=O)[C@H](C)[C@H]1C[C@]1(C)[C@H](NC(=O)OCc1ccccc1)c1ccccc1 | . | 1.3 | . | . | .
S=C(Nc1ccccn1)c1ccccn1 | -6 | 1 | 5 | 2.4* | 1
Cc1nc2nc(SCC(N)=O)[nH]c2cc1Br | 2 | 1.1 | -1 | 2.2* | 0.9
SMILES | LYP act | MT1-MMP txn act | PTPN22 inh 2 | PLAP activator | TNAP act mid DEA
CC(C)Cn1c(N)c(C(=O)NCC2CCCO2)c2nc3ccccc3nc21 (stereo not drawn) | -4 | 1 | 4 | 2* | 1.1
COc1cccc(-c2nn(C)c3sc(C(=O)NCc4ccc5c(c4)OCO5)cc23)c1 | 0 | 1.1 | -1 | 2.2* | 0.9
O=C(NC1=NCCS1)C1Cc2ccccc2CN1C(=O)c1ccccc1 (stereo not drawn) | 0 | 1.4 | -2 | 2.1* | 0.9
Cn1c(CSc2ncn[nH]2)nc2ccccc21 | 0 | 1 | -2 | 2.8* | 0.9
Cc1ccccc1Cn1ccc(NC(=O)CCSc2nc(-c3ccco3)cc(C(F)(F)F)n2)n1 | -21 | 1.2 | 25* | 0.9 | 0.8
Cc1nnc(NC(=O)CN2C(=O)c3ccccc3S2(=O)=O)s1 | -1 | 0.9 | 3 | 2.1* | 1
CCCn1c(Nc2ccc(Cl)cc2)nc2ccccc21 | -35 | 0.9 | 38* | 1 | .
COC(=O)[C@@]1(Cc2ccc(F)cc2)[C@H]2c3cc(C(=O)N(C)C)n(CCc4ccc(O)c(O)c4)c3C[C@H]2CN1C(=O)c1ccccc1 | . | 1.1 | . | . | .
COc1ccc(C2NC(=O)N(CCCC(=O)O)C(C)=C2C(=O)OCc2ccccc2)cc1 (stereo not drawn) | . | 1.2 | . | . | .
COc1ccc(OC)c(-n2c(-c3cc(-c4ccc(F)cc4)n[nH]3)n[nH]c2=S)c1 | -7 | . | 11 | 2* | .
COc1ccc(/C(C)=N/NC(=O)c2ccc(N(C)C)cc2)cc1 | 4 | . | -1 | 1 | .
Cc1ccc(N2CCN(C(=O)CCc3nc4ccccc4[nH]3)CC2)c(C)c1 | -5 | . | 2 | . | .
C=CCNC(=S)NNC(=O)c1cccn(Cc2ccc(Cl)cc2Cl)c1=O | -47 | . | 49* | 1.2 | .
CC(C)(C)c1ccc(OCCNC(=O)c2ncn[nH]2)cc1 | -5 | . | 6 | 2.7* | .
Cc1ccc(Cn2nnc3c(=O)[nH]c(C(=O)NCc4ccco4)nc32)cc1 | . | 1.1 | . | 2* | 0.9
Cc1cccc(OCCCCc2c(C)n[nH]c2C)c1C | 0 | 1 | -2 | 2.4* | 1.2
CN(CC(=O)Nc1ccc(Cl)cc1)CC(=O)Nc1cc(Cl)ccc1C#N | . | 1.3 | . | 2.5* | 1.1
CC1CCc2c(C(=O)Nc3nccs3)csc2C1 (stereo not drawn) | -64 | 1.2 | 65* | 0.9 | .
COc1cc(C(=O)Oc2c(CN3CCOCC3)cc(Cl)c3cccnc23)cc(OC)c1OC | -10 | . | 7 | 2* | 0.9
S=c1[nH]nc(-c2cc(-c3ccco3)[nH]n2)n1-c1ccccc1 | 9 | 1 | -6 | 2.1* | .
CCCc1ccc(Oc2cn[nH]c2-c2ccc(O)cc2O)cc1 | 2 | 1.2 | -4 | 1.8 | 0.9
COc1ccc(CNc2ccc(-c3ccccc3OC)nn2)cc1 | -13 | 1.2 | 13 | 1 | .
COc1cccc(NC(=O)Cn2c(-c3cncs3)nc3ccccc32)c1 | 3 | 1.1 | -5 | 2* | 1
O=C(Cn1c(-c2cncs2)nc2ccccc21)NCCc1ccccc1 | 4 | 1.3 | -6 | 0.8 | 0.9
COc1ccc(N(CC(=O)Nc2cccc(C)c2)S(=O)(=O)c2c(C)n[nH]c2C)cc1 | -6 | 1.2 | 4 | 1.9 | 1
SMILES | LYP act | MT1-MMP txn act | PTPN22 inh 2 | PLAP activator | TNAP act mid DEA
COc1ccc(OC)c(-c2nc(C(N)=O)c3[nH]c(=O)n(-c4ccc(F)cc4)c3n2)c1 | -9 | 1.1 | 6 | 1.5 | 0.9
O=C(COc1ccccc1Cl)N1CCN(c2ccc([N+](=O)[O-])c(N3CCOCC3)c2)CC1 | 4 | . | 1 | 1.3 | .
CCOC(=O)c1ccc(N2C(=O)c3n[nH]c(C)c3C2c2ccc(OC)c(OC)c2)cc1 (stereo not drawn) | 3 | 1 | -6 | . | 1
COC(=O)c1[nH]c2ccc(C)cc2c1NC(=O)CN1CCCCC1C (stereo not drawn) | . | . | . | . | 0.9
COC(=O)c1ccc(C(NC(=O)OCc2ccccc2)/C(I)=C/[C@@H](C)C(=O)NCc2ccncc2)cc1 (stereo partly drawn) | . | 1 | . | . | .
COc1ccc(Cl)cc1-c1n[nH]c(=S)n1C1CCCCC1 | 0 | 1.1 | 1 | 2.4* | .
C=CCn1c(Cc2c[nH]c3ccccc23)n[nH]c1=S | 2 | 1.1 | -2 | 1.6 | 1
